# Hits are enriched below; roughly 3.8% of the tested compounds scored in any of these assays.
# Beta apoptosis: beta cell apoptosis inhibition; INS-1E cytokine-induced death, ATP luminescence, 48 h; percent of positive-control rescue, neutral wells zero; protection from apoptosis, % (concentration not given with the values); 300,000 tested, 0.8% active;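 active means Every replicate reaches about 75%, or at least half do and their mean reaches it too, limit read from the data; inconclusive means At least half of replicates reach the limit but their mean does not; inactive means Under half of replicates reach the limit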;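 further: higher means more ATP so stronger rescue from cytokine killing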
# Mdm2 MdmX PPI: human Mdm2/MdmX binding inhibition. O15151+Q00987. SaOS-2 split-luciferase Mdm2/MdmX complementation, luminescence. inhibition, % at 8 µM. 330,000 tested, 3% active. AID 485346;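 active means inhibition of at least 50% at 8 µM in the primary screen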
# Target sequence (O15151 whole entry, looked up): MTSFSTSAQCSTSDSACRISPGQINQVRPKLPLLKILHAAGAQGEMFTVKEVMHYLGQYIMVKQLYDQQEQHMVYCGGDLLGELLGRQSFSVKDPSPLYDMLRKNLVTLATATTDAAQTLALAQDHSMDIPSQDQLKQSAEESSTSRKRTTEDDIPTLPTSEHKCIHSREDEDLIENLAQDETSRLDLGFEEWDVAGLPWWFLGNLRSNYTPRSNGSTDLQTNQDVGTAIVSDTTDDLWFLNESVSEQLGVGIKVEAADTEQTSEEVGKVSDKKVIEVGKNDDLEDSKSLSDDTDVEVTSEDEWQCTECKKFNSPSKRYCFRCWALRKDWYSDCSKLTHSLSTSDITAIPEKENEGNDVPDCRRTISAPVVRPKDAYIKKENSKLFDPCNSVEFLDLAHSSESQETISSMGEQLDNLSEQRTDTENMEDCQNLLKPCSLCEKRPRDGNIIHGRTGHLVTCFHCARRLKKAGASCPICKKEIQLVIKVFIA
# Target sequence (Q00987 whole entry, looked up): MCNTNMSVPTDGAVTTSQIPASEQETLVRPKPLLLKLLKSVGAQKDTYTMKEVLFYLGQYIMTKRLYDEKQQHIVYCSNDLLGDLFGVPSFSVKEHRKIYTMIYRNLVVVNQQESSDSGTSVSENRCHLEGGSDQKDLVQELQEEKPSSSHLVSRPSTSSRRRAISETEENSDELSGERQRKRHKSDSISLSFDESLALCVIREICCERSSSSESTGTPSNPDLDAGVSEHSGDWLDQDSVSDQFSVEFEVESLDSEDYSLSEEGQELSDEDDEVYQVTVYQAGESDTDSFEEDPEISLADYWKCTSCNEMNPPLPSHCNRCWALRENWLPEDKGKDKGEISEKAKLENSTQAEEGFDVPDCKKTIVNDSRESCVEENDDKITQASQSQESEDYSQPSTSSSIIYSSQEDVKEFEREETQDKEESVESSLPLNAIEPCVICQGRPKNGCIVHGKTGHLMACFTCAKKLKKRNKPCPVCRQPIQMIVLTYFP
# A1 inh: inhibitors of the anti-apoptotic protein A1, read as caspase activation | MEF A1-2A-BIM cells, Caspase-Glo 3/7 luminescence, 3 h; percent of clofoctol response, vehicle zero | 330,000 tested, 0.066% active | AID 2462 | caspase activation, % (no concentration beside the values);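 active means over half of replicate activation scores above 10%, or exactly half above 10 with the replicate mean above 10; inconclusive means replicate mean below 10 yet half the replicates above 10; inactive means over half of replicates below 10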
# Jurkat NFkB inh: inhibitors of the PMA/ionomycin-induced NF-kB reporter in Jurkat cells | PMA/ionomycin-induced NF-kB luciferase reporter, luminescence | inhibition, % at 4 µM | 330,000 tested, 0.53% active | AID 435003; in the data active means inhibition above about 50%
# NTR1 ag: activates human neurotensin receptor 1. NTR1-U2OS beta-arrestin-GFP spot imaging, agonist mode. activation, % at 20 µM. 330,000 tested, 0.17% active. AID 493036;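 active means activation at or above 40% of the spot to cytoplasm intensity ratio, with at least 20 cells analyzed; inconclusive means wells under 20 cells, flagged as cytotoxic or low count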
# 697 NFkB inh: lowers PMA/ionomycin-induced NF-kB signal in 697 B cells; 697 B-cell NF-kB luciferase reporter, 16 h; inhibition, % at 4 µM; 330,000 tested, 0.33% active; AID 435022; in the data active means inhibition above about 35%
# Mdm2 MdmX conf: human Mdm2/MdmX binding inhibition, confirmed | inhibition, % at 8 µM | shares compounds with Mdm2 MdmX PPI | luminescent assay | 10,000 tested, 55% active; in the data active means inhibition above about 40%
# Full FLuc ctr: inhibits full-length luciferase, flagging false Mdm2/MdmX hits; shares compounds with Mdm2 MdmX PPI; AID 504607; inhibition, % at 8 µM; SaOS-2 full-length luciferase counterscreen, luminescence; 6,200 tested, 77% active;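 active means mean inhibition at 8 µM reaching about 37%, which flags the compound as non-specific, limit read from the data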;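 further: p53-null SaOS-2 cells with luciferase driven by a doxycycline-inducible promoter; compound on cells about two nights before reading with doxycycline added after day one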
# A number is an active result; n = inactive; u = inconclusive; x = no result shown.
SMILES,Beta apoptosis,Mdm2 MdmX PPI,A1 inh,Jurkat NFkB inh,NTR1 ag,697 NFkB inh,Mdm2 MdmX conf,Full FLuc ctr
COc1cccc(-c2nn(C)c3sc(C(=O)N4CCOCC4)cc23)c1,x,n,n,n,n,n,x,x
Cc1cc(NC(=O)c2cc(-c3ccccn3)nc3ccc(Br)cc23)no1,n,66,n,n,n,n,n,x
Clc1ccc(CN=C2Nc3ccccc3CS2)cc1,n,n,n,n,n,n,x,x
Cn1nnc(NC(=S)NC(=O)c2cccc3c(Cl)cccc23)n1,n,n,n,n,n,n,x,x
CC(C)(C)c1ccc(C(=O)N2CCN(CCNC(=O)C(=O)NCc3ccc(Cl)cc3)CC2)cc1,n,n,n,n,n,n,x,x
COc1ccc(-c2nn(C)c(=O)c3ccccc23)cc1NC(=O)Cn1nc(C)c2ccccc2c1=O,n,57,n,n,n,n,n,x
CCOc1ccc2nc(N3CCCC(C(=O)NCCCN4CC(C)CC(C)C4)C3)sc2c1 (centres undefined),x,53.4,n,n,n,n,n,x
CCCN1C(=O)C(=O)c2cc(C)ccc21,n,60,n,n,n,n,n,x
COc1ccc2oc(=N)c(C(=O)Nc3ccccc3)cc2c1,n,n,n,n,n,n,x,x
CCOc1ccc2nc(N3CCCC(C(=O)NCCCN4CCCCC4)C3)sc2c1 (centres undefined),n,n,n,n,n,n,x,x
CC(C)(C)c1ccccc1NC(=O)c1ccc(-n2cncn2)c([N+](=O)[O-])c1,n,n,n,n,n,n,x,x
O=[N+]([O-])c1ccc(O)c(/C=N/Nc2ncnc3c2cnn3-c2ccccc2)c1,n,90.8,n,n,n,n,91.2,n
O=C(Nc1ccccc1)C1=C[C@@H](c2csc3ccccc23)C[C@@H](OCc2ccc(CO)cc2)O1,n,n,n,n,n,n,x,x
C=C1C(=O)O[C@H]2C[C@]3(C)C([C@@H](OC(=O)/C(C)=C/C)[C@H]12)[C@](C)(O)CC[C@H]3O (some centres undefined),n,n,n,n,n,n,x,x
c1ccc([C@H]2CNCCN2CCc2cccc3ccccc23)cc1,n,57,n,n,n,n,n,x
Cc1cc2c(=O)n(Cc3ccco3)c(SCC(=O)N3CCCc4ccccc43)nc2s1,n,56.9,n,n,n,n,n,x
CNS(=O)(=O)c1cn(CC(=O)N(C)Cc2ccccc2)cc1S(=O)(=O)NC,n,n,n,n,n,n,x,x
COC(=O)c1ccc(COc2ccccc2/C=C(\C#N)C(=O)Nc2c(C)cccc2C)cc1,107,93,n,n,n,n,53,42
O=[N+]([O-])c1ccc(/C=N/NC(=S)Nc2ccc(Cl)cc2Cl)s1,n,62.9,n,n,n,n,69.8,52.5
N#CCC(=O)N/N=C/c1cc([N+](=O)[O-])ccc1N1CCCC1,n,n,n,n,n,n,x,x
COc1cccc(NC(=O)Nc2nnc(-c3ccccc3SCc3ccccc3)s2)c1,n,52.9,n,n,n,n,n,x
CNC(=O)c1ccsc1NC(=O)c1ccc2c(c1)CCCC2,n,n,n,n,n,n,x,x
COc1cc(OC)c(OC)cc1/C=C1\CCC/C(=C\c2cc(OC)c(OC)cc2OC)C1=O,x,66.9,x,n,n,n,42.9,81.9
COc1cc(/C=C(\C#N)c2ccccn2)ccc1OCC(=O)Nc1c(Cl)cccc1Cl,n,x,n,x,x,x,x,x
COc1cccc(C(=O)Nc2ncc3c(n2)CC(c2ccc(OC)cc2OC)CC3=O)c1 (centres undefined),n,59,n,n,n,n,51,57
SMILES,Beta apoptosis,Mdm2 MdmX PPI,A1 inh,Jurkat NFkB inh,NTR1 ag,697 NFkB inh,Mdm2 MdmX conf,Full FLuc ctr
COC(=O)c1ccccc1NC(=O)CN1CCC(C(=O)c2ccc3c(c2)OCCO3)CC1,n,62,n,n,n,n,60,99
O=C(O)CC1S/C(=N/N=C/C=C/c2ccccc2)NC1=O (centres undefined),n,n,n,n,n,n,x,x
C[C@]12C(=O)N(c3ccc(Br)cc3)C(=O)N1[C@H]1c3ccccc3OC[C@@H]1[C@H]2c1ccccc1,n,n,n,n,n,n,x,x
CC(=O)c1ccccc1C(=O)N1CCC(n2nccc2NC(=O)C2CC2)CC1,n,n,n,n,n,n,x,x
CCOc1ccc(OCC(=O)N(CCC2=CCCCC2)c2c(N)n(Cc3ccccc3)c(=O)[nH]c2=O)cc1,x,68,60,n,n,n,56,92
Cc1ccc2c(c1)N(C(=O)CCC(=O)NCCCN1CCN(C)CC1)CC(C)O2 (centres undefined),n,n,n,n,n,n,x,x
Cc1nn(-c2ccccc2Cl)c(Cl)c1/C=N/Nc1cccc(C(=O)O)c1,n,73.1,n,n,n,n,82.8,124.2
Nc1cc(OCC(F)(F)F)cc([N+](=O)[O-])c1,n,n,u,n,n,n,x,x
CS(=O)(=O)c1ccc(C(=O)N2CC(=O)Nc3ccccc32)cc1,n,n,n,n,n,n,x,x
COCc1cc(C)nc(OCC(=O)N/N=C/c2ccc(-c3cc([N+](=O)[O-])ccc3Cl)o2)c1C#N,n,68.9,n,n,n,n,n,x
CC(C#N)(NC(=O)CN1CCN(S(=O)(=O)c2ccccc2C#N)CC1)C1CC1 (centres undefined),n,n,u,n,n,n,x,x
Cc1ccc2cc3cc(C(=O)NCc4ccc5c(c4)OCO5)oc3nc2c1,x,68,x,n,n,n,n,x
CCc1ccccc1NC(=S)/N=C(\N)Nc1nc(C)c2cc(C)ccc2n1,n,67,n,n,n,n,52,70
CSc1nc(N)nc(SCCS(=O)(=O)c2ccc(Cl)cc2)c1C#N,n,56.9,n,n,n,n,n,x
CC(C)N(C(=O)[C@H]1C[C@H](CC(=O)NCC23CC4CC(CC(C4)C2)C3)C(=O)N2CCc3c([nH]c4cc(CCC(=O)N(C)C)ccc34)[C@]12C)C(C)C,x,81,x,x,n,n,43,60
Cc1ccc2oc(=O)c3cnn(CC(=O)N4CCc5ccccc5C4)c3c2c1,n,n,n,n,n,n,x,x
CCN(CC)CCNC(=O)CCc1c(C)nc2c(c(C)nn2-c2ccc(C)c(C)c2)c1C,n,58,n,n,n,n,44,48
CCn1nc(C)c(C(=O)Nc2cc(Oc3ccc(Cl)cc3)cc([N+](=O)[O-])c2)c1C,n,57,n,n,n,n,45,53
CCCc1nc2nc(C)c(NS(=O)(=O)c3ccc(C4CCCCC4)cc3)c(=O)n2[nH]1,n,n,n,n,n,n,x,x
Cc1cccc(Nc2nnc(-c3ccc(N4CCOCC4)c([N+](=O)[O-])c3)c3ccccc23)c1,n,60,n,n,n,n,n,84
Cc1ccc(C)c(S(=O)(=O)N2CCCC2CNC(=O)C(=O)NC2CC2)c1 (centres undefined),n,n,n,n,n,n,x,x
Cc1cccc(NS(=O)(=O)c2ccc(C)c(C(=O)NCc3ccncc3)c2)c1,n,n,n,n,n,n,x,x
O=C(CCc1nc(-c2ccc(F)cc2)no1)NCc1ccccc1CN1CCOCC1,n,n,n,n,n,n,x,x

# High-throughput results: PubChem BioAssay, several laboratories
